Results as given in PubChem BioAssay (NCATS).
Results filed as inconclusive are left out. A call without a number means that no potency is given here. Calls of active or inactive are those of the source. Calls follow the shape of the dose curve; as a rule, active = well fitted inhibition curve with a large enough effect in the signal ratio, with a control signal flat (not every such curve was filed as active); inconclusive = small, poorly fitted or top-dose-only effect, or effect the other way, or a change in a side signal; inactive = flat fitted curve, though single readings scatter; the % refers to the signal ratio.

experiment: qHTS Assay for Identification of Small Molecule Antagonists for NFkB Signaling Pathway (AID 895); settings: NFkB beta-lactamase reporter cells, FRET ratio 460/530; series mostly up to 38.3 µM
Procedure: NIH Molecular Libraries Screening Centers Network [MLSCN]
NIH Chemical Genomics Center [NCGC]
The TNF alpha/NFkB signaling pathway was assayed in NFkB-bla cells (Invitrogen), a ME-180 cervical carcinoma line containing a stably integrated beta-lactamase reporter gene controlled by a NFkB response element. […] The assay was screened at the EC50 of TNF alpha activation to identify inhibitors of TNF alpha/NFkB signaling.
NCGC Assay Protocol Summary:
Cells were trypsinized, washed in assay medium (AM, OPTI MEM with 0.5% fetal bovine serum, 0.1 mM nonessential amino acids, 1 mM sodium pyruvate, 10mM HEPES pH 7.3, 100U/ml penicillin, and 100 ug/ml streptomycin) and plated at 1000 cells/5 uL/well into black clear-bottom 1536 well plates. After an overnight incubation at 37 C and 5% CO2, 23 nL of compound were delivered by a pin tool, 1 uL of TNF alpha (10 pM final concentration in AM) was added and plates were incubated at 37 C for 5 hrs. One uL of LiveBLAzerTM detector mix (Invitrogen) was added, the plates incubated at room temperature for 2 hrs, and fluorescence intensity at 460 and 530 nm emission was measured at 405 nm excitation by an Envision (Perkin Elmer).
Potency is read from the fitted curve at half-maximal effect.

**Q.** For `C[C@]12N[C@H](Cc3ccccc31)c1ccccc12`, which Potency is on record?
**A.** Its Potency is “inactive”.

**Q.** Which Potency does the source give for `C[C@@H]1O[C@H](C[N+](C)(C)C)C[C@H]1O` here?
**A.** The Potency was “inactive”.

**Q.** With `NCCc1c[nH]c2ccc(O)cc12` as the compound, how does the Potency read?
**A.** Its Potency is “inactive”.

**Q.** Which Potency does the source give for `COc1ccc2c(c[n+](C)c3c4cc5c(cc4ccc23)OCO5)c1OC` here?
**A.** The Potency was 11.2 µM (active).

**Q.** With `Cn1cnc(CCN)c1` as the compound, how does the Potency read?
**A.** The Potency was “inactive”.

**Q.** For `CCCN(CCC)[C@@H]1CCc2ccc(O)cc2C1`, which Potency is on record?
**A.** Its Potency is “inactive”.

**Q.** With `NC(=NCCC[C@H](N)C(=O)O)N[N+](=O)[O-]` as the compound, how does the Potency read?
**A.** The Potency was “inactive”.

**Q.** Which Potency does the source give for `O=C1CCCN1CC#CCN1CCCC1` here?
**A.** Its Potency is “inactive”.

**Q.** For `CCCN1CCO[C@@H]2c3cc(O)ccc3OC[C@H]21`, which Potency is on record?
**A.** The Potency was “inactive”.

**Q.** Which Potency does the source give for `O=C(O)CC[N+](=O)[O-]` here?
**A.** The Potency was “inactive”.

**Q.** For `CNCCc1c[nH]c2ccc(O)cc12`, which Potency is on record?
**A.** Its Potency is “inactive”.

**Q.** With `NCCc1c[nH]c2ccccc12` as the compound, how does the Potency read?
**A.** The Potency was 12.6 µM (active).

**Q.** Which Potency does the source give for `CN[C@@H]1C[C@@H](c2ccc(Cl)c(Cl)c2)c2ccccc21` here?
**A.** Its Potency is 8.91 µM (active).
